# From PubChem BioAssay
# Calls of active or inactive are those of the source.
# How the values were obtained:
# [1] = compounds binding Alexa647 anti-His antibody – biochemical, small-molecule microarray, 635 nm fluorescence, artefact control for SMM control protein annotation, primary screen (AID 1128); conditions: higher = more signal;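 also: score merges feature fluorescence with signal-to-noise for each printed compound spot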
# [2] = test system: Human papillomavirus type 1a E7 protein (residues 1-88); assay: HPV1a E7 small-molecule binders, primary screen, biochemical, small-molecule microarray, residues 1-88, 635 nm (AID 1129); conditions: small-molecule microarray binding, fluorescence 635 nm; higher = more signal
# [3] = molecular target: Focal adhesion kinase 1 (Homo sapiens) (UniProt Q05397); assay: PTK2 protein binding on printed compound slides – biochemical, small-molecule microarray, 635/667 nm fluorescence, BSA, DTT, primary screen (AID 1130); conditions: 635 nm fluorescence, higher = more signal;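 also: composite of spot emission at 667 nm and signal to noise over triplicate slides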
# Chain of Focal adhesion kinase 1 (Homo sapiens) (Q05397 whole entry, looked up): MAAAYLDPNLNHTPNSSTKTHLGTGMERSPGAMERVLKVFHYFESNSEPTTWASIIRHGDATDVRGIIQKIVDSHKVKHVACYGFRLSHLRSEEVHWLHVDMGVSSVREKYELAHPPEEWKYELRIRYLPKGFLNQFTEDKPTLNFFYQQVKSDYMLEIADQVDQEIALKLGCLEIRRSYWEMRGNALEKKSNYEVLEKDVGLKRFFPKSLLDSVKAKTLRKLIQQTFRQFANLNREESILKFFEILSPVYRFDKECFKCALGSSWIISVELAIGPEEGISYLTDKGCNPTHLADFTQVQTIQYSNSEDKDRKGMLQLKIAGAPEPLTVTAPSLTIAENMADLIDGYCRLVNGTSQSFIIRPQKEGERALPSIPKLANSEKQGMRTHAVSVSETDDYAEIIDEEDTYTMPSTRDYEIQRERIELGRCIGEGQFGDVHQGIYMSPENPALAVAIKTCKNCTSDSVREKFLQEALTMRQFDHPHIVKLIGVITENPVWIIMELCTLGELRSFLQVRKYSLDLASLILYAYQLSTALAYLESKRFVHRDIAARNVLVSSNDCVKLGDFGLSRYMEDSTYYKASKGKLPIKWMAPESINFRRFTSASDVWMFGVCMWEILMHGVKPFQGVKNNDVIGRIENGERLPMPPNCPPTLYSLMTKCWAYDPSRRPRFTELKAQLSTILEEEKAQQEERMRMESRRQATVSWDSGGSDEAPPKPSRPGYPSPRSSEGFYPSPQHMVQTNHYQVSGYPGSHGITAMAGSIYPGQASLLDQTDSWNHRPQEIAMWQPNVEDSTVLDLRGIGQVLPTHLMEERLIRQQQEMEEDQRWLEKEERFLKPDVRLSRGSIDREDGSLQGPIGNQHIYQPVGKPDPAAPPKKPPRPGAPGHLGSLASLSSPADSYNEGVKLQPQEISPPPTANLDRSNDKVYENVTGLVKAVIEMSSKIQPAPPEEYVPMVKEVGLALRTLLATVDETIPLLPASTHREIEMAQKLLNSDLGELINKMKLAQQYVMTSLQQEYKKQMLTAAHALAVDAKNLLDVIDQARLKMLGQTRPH
# [4] = test system: Fibrinogen (Alexa647-labelled); assay: Alexa647-fibrinogen binding to printed small molecules – biochemical, small-molecule microarray, 635/667 nm fluorescence, artefact control for SMM control-protein annotation, profiling panel (AID 1131); conditions: fibrinogen-A647 binding fluorescence, higher = more signal;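 also: z-score merges 667 nm fluorescence with per-spot signal-to-noise over triplicate slides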
# [5] = molecular target: Follistatin (Homo sapiens) (UniProt P19883); assay: FST protein binding to printed compounds – biochemical, small-molecule microarray, 635/667 nm fluorescence, primary screen (AID 1132); conditions: 635 nm fluorescence, higher = more signal
# Chain of Follistatin (Homo sapiens) (P19883 whole entry, looked up): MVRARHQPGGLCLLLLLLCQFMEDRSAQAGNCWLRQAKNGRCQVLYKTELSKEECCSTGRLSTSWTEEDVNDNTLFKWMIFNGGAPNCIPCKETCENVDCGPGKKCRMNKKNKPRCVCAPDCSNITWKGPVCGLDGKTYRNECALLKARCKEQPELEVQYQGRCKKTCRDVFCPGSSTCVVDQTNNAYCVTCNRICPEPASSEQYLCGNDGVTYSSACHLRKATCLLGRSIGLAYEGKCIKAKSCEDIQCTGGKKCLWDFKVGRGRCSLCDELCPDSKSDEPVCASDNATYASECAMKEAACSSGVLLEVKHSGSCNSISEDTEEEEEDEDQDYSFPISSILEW
# [6] = molecular target: Fibroblast growth factor 2 (Homo sapiens) (UniProt P09038); assay: basic fibroblast growth factor binding to printed compounds – biochemical, small-molecule microarray, 635/667 nm fluorescence, primary screen (AID 1133); conditions: FGF2, fluorescence 635/667, higher = more signal
# Chain of Fibroblast growth factor 2 (Homo sapiens) (P09038 whole entry, looked up): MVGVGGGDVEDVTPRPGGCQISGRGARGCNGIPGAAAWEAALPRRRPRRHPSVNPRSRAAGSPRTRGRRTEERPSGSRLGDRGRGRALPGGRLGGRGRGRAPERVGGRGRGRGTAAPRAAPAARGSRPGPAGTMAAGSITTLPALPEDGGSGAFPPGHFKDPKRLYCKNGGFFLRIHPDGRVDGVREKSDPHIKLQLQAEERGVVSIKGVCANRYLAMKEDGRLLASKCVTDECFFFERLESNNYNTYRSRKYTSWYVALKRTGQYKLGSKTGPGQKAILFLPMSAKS
# [7] = JC-1 mitochondrial potential readout, lung cancer cells – cell-based, A549, JC-1 fluorescence, basal, 24 h, 100 nL, profiling panel (AID 1138); conditions: higher = more signal;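 also: A549 lung adenocarcinoma cells under basal conditions with no added stimulus; test concentration not given here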
# [8] = test system: Lefty1; assay: Lefty1 protein binding to printed compounds – biochemical, small-molecule microarray, 635/667 nm fluorescence, primary screen (AID 1139); conditions: fluorescence 635/667, higher = more signal
# [9] = test system: wheat germ agglutinin (Triticum aestivum), Alexa647-labelled; assay: Alexa647-WGA lectin binding to printed small molecules – biochemical, small-molecule microarray, 635/667 nm fluorescence, artefact control for SMM control-protein annotation, profiling panel (AID 1140); conditions: WGA-A647 binding, 635 nm fluorescence, higher = more signal;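 also: score merges 667 nm feature emission with signal to noise over triplicate slides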
# [10] = molecular target: Luciferin 4-monooxygenase (Photinus pyralis) (UniProt P08659); assay: inhibition of purified Photinus pyralis luciferase – biochemical, luminescence, purified enzyme, 2006 set, primary screen (AID 1141); conditions: purified firefly luciferase, SteadyGlo luminescence, 30 min; higher = more signal, called active from +8 up or from −8 down;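 also: cell-free assay with purified firefly luciferase at 100 ng per well in PBS; test concentration not given here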
# Chain of Luciferin 4-monooxygenase (Photinus pyralis) (P08659 whole entry, looked up): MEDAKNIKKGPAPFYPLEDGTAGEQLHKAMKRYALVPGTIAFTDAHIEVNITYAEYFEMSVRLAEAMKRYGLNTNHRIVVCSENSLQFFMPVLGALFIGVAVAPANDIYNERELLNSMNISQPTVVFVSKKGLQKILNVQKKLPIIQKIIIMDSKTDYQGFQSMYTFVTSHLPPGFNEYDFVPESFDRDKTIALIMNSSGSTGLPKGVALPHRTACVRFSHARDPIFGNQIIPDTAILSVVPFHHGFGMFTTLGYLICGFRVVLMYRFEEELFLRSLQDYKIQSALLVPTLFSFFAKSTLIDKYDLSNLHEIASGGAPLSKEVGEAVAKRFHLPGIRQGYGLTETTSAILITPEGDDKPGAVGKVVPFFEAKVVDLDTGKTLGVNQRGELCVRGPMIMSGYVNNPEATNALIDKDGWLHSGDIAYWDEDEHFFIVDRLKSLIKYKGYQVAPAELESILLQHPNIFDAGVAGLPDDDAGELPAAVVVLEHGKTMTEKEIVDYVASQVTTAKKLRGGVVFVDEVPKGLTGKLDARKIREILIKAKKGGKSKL
Compound,composite z-score [1],composite z-score [2],composite z-score [3],composite z-score [4],composite z-score [5],composite z-score [6],z-score [7],composite z-score [8],composite z-score [9],z-score [10]
COc1ccc([C@H]2C[C@H]3C(Br)=C[C@]2(OC)C(=O)[C@]32CO2)cc1,1.2,0.0022,-0.458,-0.278,0.276,1.2,-1.02,-0.1,-0.06,0.909 (inactive)
O=C(CS)NCCCCCNC(=O)[C@H]1C[C@H]2C(=O)N3CCC[C@H]3C(=O)N2[C@H]1c1ccc(O)cc1,0.215,-1.25,-0.384,-0.743,0.927,0.917,1.54,-0.0421,-1.68,-1.75 (inactive)
COc1cc([C@@H]2N[C@H](C(=O)O)Cc3c2[nH]c2ccccc32)cc(OC)c1OC,0.386,0.431,0.161,0.514,0.275,0.254,0.559,0.531,0.373,-0.538 (inactive)
Cc1ccc(S[C@]2(C(=O)NCCCN(C)C)CC(=O)N(Cc3ccccc3)[C@@H]2c2ccc(CO)cc2I)cc1,0.412,-0.0835,0.152,0.233,-0.143,-1.33,3.68,-0.892,0.876,-0.0307 (inactive)
CCCC/C=C/[C@H]([C@@H](O)Cc1ccccc1)N(CC#Cc1ccccc1)Cc1ccccc1Br,0.0428,-0.462,-0.219,-0.986,-1.59,-1.37,1.03,-1.84,-0.788,-1.12 (inactive)
O=C1O[C@@H](c2ccccc2)[C@@H](c2ccccc2)N2[C@@H](c3ccc(O)cc3)[C@]3(C(=O)Nc4ccccc43)[C@@H](C(=O)N3CCN(c4ncccn4)CC3)[C@H]12,0.265,1.19,0.225,0.179,0.169,-0.0433,0.948,-0.173,-0.387,-1.51 (inactive)
C=C(COC)/C(=C/C[C@@H](OC(C)=O)c1cccc(OCCO)c1)c1cc(C(=O)OC)ccc1OC,-1.25,0.0995,-0.453,-1.09,0.954,0.202,1.37,0.499,-1.12,-2.09 (inactive)
COc1ccc(CCNC(=O)[C@@]2(c3ccc([N+](=O)[O-])cc3)CC(=O)N(C(C)C)[C@@H]2c2ccc(CO)cc2)cc1,-0.601,-0.622,-0.637,-2.13,-0.669,-0.848,0.774,-2.2,-0.81,-0.939 (inactive)
CC(C)(C)OC(=O)CC[C@]1(C(=O)N2CCCCC2)N=C(c2ccc(OCCCO)cc2)O[C@H]1c1ccccc1,1.81,1.2,0.717,0.985,1.24,1.15,1.98,1.01,1.27,-2.85 (inactive)
COC(=O)c1ccc(C#CC(NP(=O)(c2ccccc2)c2ccccc2)c2ccccc2)cc1 (stereo not given),0.15,1.18,0.671,0.963,1.41,-0.0037,1.53,0.468,1.43,0.853 (inactive)
C#CCNC(/C=C/c1ccccc1)CO (stereo not given),0.638,0.355,-0.0492,0.269,0.362,0.106,-1.07,0.394,-0.0687,0.835 (inactive)
COc1cccc([C@@H]2[C@@H](C)CC[C@H]3C(=O)N4[C@H](c5cccc(OC)c5)[C@@H](C)CC[C@H]4C(=O)N23)c1,0.584,0.276,-0.175,0.817,0.614,0.428,1.55,0.418,0.248,-1.78 (inactive)
C=C(C(=O)CC[C@H](OC(=O)c1ccccc1-c1ccccc1C(=O)O)c1ccc(CO)o1)C(C)C,2.61,0.0323,0.0321,0.531,1.27,1.46,-0.528,1.04,0.0123,-1.75 (inactive)
CCN1C(C)=C(C(=O)OC)[C@@H](c2ccccc2)N2C(=O)[C@@]3(C(=O)OC)O[C@@]12[C@@H]1C(=O)CCC[C@@H]13,-0.116,-0.356,-0.315,-1.47,1.29,1.01,0.862,1.48,-1.05,-2.3 (inactive)
Cc1ccccc1C(O)C1C=CC2C(=O)N(c3ccccc3)C(=O)C2N1Nc1ccc(C#N)cc1 (stereo not given),2.68,1.21,0.842,0.523,0.683,0.302,-0.638,0.0979,1,-1.33 (inactive)
C=C[C@H](OC)[C@@H](OC(=O)Nc1ccc(SC)cc1)c1ccc(OC)c(O)c1,-0.548,-0.19,-0.0802,-0.666,-0.466,-0.896,0.52,-0.541,-1.51,-2.18 (inactive)
C[N+](C)(C)CCCC[C@@H]1NC(=O)[C@H]2C[C@@H](C(=O)NCc3ccc(F)cc3)[C@@H](c3cccc(OCCO)c3)N2C1=O,1.02,0.431,1.05,0.14,1.46,1.85,1.3,1.07,0.0979,-0.908 (inactive)

Compound,composite z-score [1],composite z-score [2],composite z-score [3],composite z-score [4],composite z-score [5],composite z-score [6],z-score [7],composite z-score [8],composite z-score [9],z-score [10]
Cc1ccc(N2C(=O)c3ccccc3[C@@H](C(=O)NCC(F)(F)F)[C@@H]2c2ccc(CO)cc2)nc1,-1.37,-2.06,-0.589,-1.4,-2.06,-0.59,-0.913,-3.17,-0.925,-0.642 (inactive)
CO[C@H]1COC(=O)[C@H](C)NC(=O)CC=C[C@@H](C)[C@H](NS(=O)(=O)c2ccc(C)cc2)COC(=O)[C@@H](OCc2ccccc2)C=C[C@@H]1C,-1.04,-0.515,0.269,-0.394,0.641,0.574,1.87,1.02,-0.609,-0.893 (inactive)
COc1ccc([Si](C)(C)[C@@H]2[C@@H](CCO)O[C@]3(C(=O)N(Cc4ccccc4)c4ccccc43)[C@H]2C)cc1,1.42,0.319,0.331,-0.153,0.32,1.21,-0.234,0.32,-0.139,-0.238 (inactive)
O=C(NCc1ccccc1)c1ccc(Br)cc1[N+](=O)[O-],-0.26,0.292,-0.1,-0.0828,0.405,0.465,0.543,0.505,0.352,-0.941 (inactive)
CC(C)CN1C(=O)[C@@]2(Cc3ccccc31)c1ccccc1C(=O)N(C1CCCCC1)[C@H]2c1ccc(CO)cc1,-1.34,-1.05,-0.133,-1.04,-0.447,-0.914,-0.269,-1.28,-1.14,-0.275 (inactive)
CCC(=O)[C@]12O[C@@]3([C@@H]4C(=O)OCC[C@@H]41)N(Cc1ccccc1)C(C)=C(C(=O)OC)[C@@H](c1ccccc1)N3C2=O,-0.97,-2.31,0.0625,-1.35,-0.65,-0.715,1.27,0.197,-0.803,-1.36 (inactive)
CCOC(=O)C[C@H]1[C@H](OC(=O)c2ccccc2-c2ccccc2)[C@@H](NC(=O)c2ccc(-c3ccccc3)cc2)c2cc(OCCCO)ccc2N1C(=O)Cc1ccc(OC)cc1,-0.293,-0.301,0.371,0.411,0.362,0.487,0.78,0.566,-0.12,0.393 (inactive)
C=CCNC(=O)[C@@H]1[C@H]2C(=O)O[C@H](c3ccccc3)[C@H](c3ccccc3)N2[C@H](c2ccc(OCCO)cc2)[C@@]12C(=O)N(C(=O)OCCOC)c1ccc(C#CC3(O)CCCCCC3)cc12,0.166,1.2,0.262,0.827,1.18,0.833,-1,0.326,1.15,-2.35 (inactive)
O=C1c2ccccc2[C@](Cc2ccccc2I)(C(=O)NCc2ccccc2)[C@H](c2ccc(CO)cc2)N1Cc1ccccc1C(F)(F)F,-0.77,-0.455,-0.328,-0.373,-1.2,-1.36,1.11,-1.22,-1.12,-1.09 (inactive)
C=CCc1cccc([C@H]2N[C@H](C(=O)O)CC[C@@H]2C)c1,0.7,0.297,1.34,0.172,0.648,0.972,0.809,0.825,-0.173,-0.42 (inactive)
COCCOC(=O)N1C(=O)[C@@]2(c3cc(C#CC4=CCCCC4)ccc31)[C@H](C(=O)NC[C@H](O)c1ccccc1)[C@H]1C(=O)O[C@H](c3ccccc3)[C@H](c3ccccc3)N1[C@@H]2c1ccc(OCCO)cc1,0.577,1.2,0.221,0.955,1.35,1.22,-1.73,1.08,0.971,-0.526 (inactive)
CO[C@H]1COC(=O)[C@@H](C)NC(=O)CC=C[C@@H](C)[C@H](OC)COC(=O)CC=C[C@@H]1C,-0.31,-1.46,0.223,-1.07,1.34,1.63,2.3,1.66,-1.16,-1.38 (inactive)
CC(=O)NCCCC[C@@H]1NC(=O)[C@H]2C[C@@H](C(=O)NCCCCCCN(C)C)[C@@H](c3ccc(O)cc3)N2C1=O,3.14,1.25,0.554,0.793,1.34,0.903,-1.26,1.55,1.29,0.0866 (inactive)
CCCC[C@@H]1C[C@H]1[C@@H](NC(=O)c1ccccc1)c1ccccc1C(F)(F)F,0.412,1.22,0.826,1.03,0.243,-0.113,0.294,-0.826,1.17,1.31 (inactive)
COc1ccc(C(=O)Nc2ccc(CN3C(=O)[C@]4(O[C@H](CCn5cc(CCO)nn5)[C@@H]([Si](C)(C)c5ccc(OC)cc5)[C@@H]4C)c4ccccc43)cc2)cc1,0.748,1.13,0.203,0.92,0.867,1.57,1.14,0.426,0.798,-1.26 (inactive)
C[C@H]1COC(=O)[C@@H]2CCCN2C(=O)[C@@H](C)COC(=O)[C@@H]2CCCN2C1=O,-0.451,-0.367,0.213,-0.135,0.0429,0.1,1.05,0.308,-0.468,-0.515 (inactive)
